{
  "source": "PubChem BioAssay (NCI)",
  "note": "The panel holds about 79,000 compounds, 15% with a hit somewhere; the sample as a whole holds those more often. The source made the active and inactive calls. Rule as the data show it: active = growth inhibition above about 70%; inactive = the rest.",
  "data": [
    {"experiment": "NCI Yeast Anticancer Drug Screen. Data for the bub3 strain (AID 167)", "details": "S. cerevisiae bub3 mutant strain, at 50.0 µM, stronger effect = higher value", "method_in_brief": "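In this screen, a yeast mutant lacking normal mitotic checkpoint function is challenged with compound. Relative growth versus vehicle gives the inhibition value.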", "values": [
      {"smiles": "Cc1ccc(S(=O)(=O)NNc2nc(N3CCOCC3)nc(N3CCOCC3)n2)cc1", "growth inhibition": "17.9% (inactive)"},
      {"smiles": "O=C1OC(CC(=O)c2ccc(Cl)cc2Cl)C(Cl)=C1Cl", "note": "(stereo unspecified)", "growth inhibition": "58.5% (inactive)"},
      {"smiles": "CCOC(=O)c1ccc(-n2c(C)nc3ccc(Br)cc3c2=O)cc1", "growth inhibition": "77.6% (active)"},
      {"smiles": "CCN(CC)CCOc1ccc(C=C2c3ccccc3-c3ccccc32)cc1", "growth inhibition": "99.2% (active)"},
      {"smiles": "Cc1nn(C(=O)c2ccccc2O)c2c1C(c1ccc(O)cc1O)SC(N)=N2", "note": "(stereo unspecified)", "growth inhibition": "71.7% (active)"},
      {"smiles": "CN(NC(=O)/C(=C/c1cc(Cl)cc(Cl)c1O)NC(=O)c1ccccc1)c1cnn(-c2ccccc2)c(=O)c1Cl", "growth inhibition": "60% (inactive)"},
      {"smiles": "Cn1c(=S)c2[nH]c(SCc3ccncc3)nc2n(C)c1=O", "growth inhibition": "56.4% (inactive)"},
      {"smiles": "O=C1N=c2ccc(Br)cc2=C1c1sc(=O)n(Cc2nc3ccccc3[nH]2)c1O", "growth inhibition": "9.4% (inactive)"},
      {"smiles": "N#C/C(=C\\c1cccnc1)c1csc2ccccc12", "growth inhibition": "94.2% (active)"},
      {"smiles": "Cc1nn(CCO)c(=O)c(C#N)c1C", "growth inhibition": "34.1% (inactive)"},
      {"smiles": "CN(/N=C/c1ccc(C(=O)O)cc1)C1=NCCCCN1", "growth inhibition": "3.2% (inactive)"},
      {"smiles": "C=CCCCN1C(=O)C2C3c4ccccc4C(C=O)(c4ccccc43)C2C1=O", "note": "(stereo unspecified)", "growth inhibition": "4.65% (inactive)"},
      {"smiles": "CC(Cc1ccccc1)N1C(=O)C=CC1=O", "note": "(stereo unspecified)", "growth inhibition": "92.2% (active)"},
      {"smiles": "O=C(Nc1c(Cl)cc([N+](=O)[O-])cc1Cl)/C(=N\\Nc1cccc(Cl)c1)c1c(O)c2ccccc2oc1=O", "growth inhibition": "31% (inactive)"},
      {"smiles": "C/C(=N/O)c1ccc2c(c1)C(=NO)c1cc(/C(C)=N/O)ccc1-2", "growth inhibition": "93.5% (active)"},
      {"smiles": "CCCCCCCCCCCC(=O)NC(CCC(=O)O)C(=O)O", "note": "(stereo unspecified)", "growth inhibition": "-2.15% (inactive)"},
      {"smiles": "O=C1c2ccccc2C(=O)c2c1cccc2[N+](=O)[O-]", "growth inhibition": "71.4% (active)"},
      {"smiles": "C/C=C\\C=N\\NC(N)=S", "growth inhibition": "-2.1% (inactive)"},
      {"smiles": "Oc1c(Cl)cc(C(c2cc(Cl)c(O)c(Cl)c2)C(c2cc(Cl)c(O)c(Cl)c2)c2cc(Cl)c(O)c(Cl)c2)cc1Cl", "growth inhibition": "93.9% (active)"},
      {"smiles": "S=C1NC2=C(CSC/C2=C\\c2ccccc2)C(c2ccccc2)N1", "note": "(stereo unspecified)", "growth inhibition": "73.1% (active)"},
      {"smiles": "O=[N+]([O-])c1cccc2nc3ccccc3c(NCCNCCO)c12", "growth inhibition": "10.6% (inactive)"},
      {"smiles": "COC12C=CC(CC1)c1c2c(O)c2ccncc2c1O", "note": "(stereo unspecified)", "growth inhibition": "59.8% (inactive)"}
    ]},
    {"experiment": "NCI Yeast Anticancer Drug Screen. Data for the mlh1 rad18 strain (AID 175)", "details": "S. cerevisiae mlh1 rad18 strain growth inhibition; at 5.0 µM (retest, dose inferred, filed as 0.5); stronger effect = higher value", "method_in_brief": "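Read-out is yeast growth inhibition, calculated against vehicle-only controls. The compound was applied to a strain engineered with DNA damage repair alterations.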", "values": [
      {"smiles": "CC(=O)Oc1ccccc1C(=O)/C=C/c1ccccc1", "growth inhibition": "-1% (inactive)"},
      {"smiles": "CN(C)C(=S)/N=c1\\ssc(=S)n1-c1ccccc1", "growth inhibition": "23% (inactive)"},
      {"smiles": "CCOC(=O)C(NS(=O)(=O)c1ccccc1)(C(F)(F)F)P(=O)(OCC(C)C)OCC(C)C", "note": "(stereo unspecified)", "growth inhibition": "0% (inactive)"},
      {"smiles": "CC(C)Nc1nc(NC(C)C)c2cnn(-c3ccccc3)c2n1", "growth inhibition": "3% (inactive)"},
      {"smiles": "CCCCCCCCC1(OCCCS(=O)(=O)O)COc2ccccc2OCCOCCOc2ccccc2OC1", "growth inhibition": "-7% (inactive)"},
      {"smiles": "Oc1ccc2c(c1)Cc1ccccc1-2", "growth inhibition": "-1% (inactive)"},
      {"smiles": "CCOC(=O)N1C2C=CC(=O)C(C=C2)N1C(=O)OCC", "note": "(stereo unspecified)", "growth inhibition": "18% (inactive)"},
      {"smiles": "CC(=O)OCc1ccc2c(c1)C(O)NC(=O)O2", "note": "(stereo unspecified)", "growth inhibition": "43% (inactive)"},
      {"smiles": "CC(C)=CCc1ccc(O)cc1", "growth inhibition": "1% (inactive)"},
      {"smiles": "CCCCCCCCC(=O)Cl", "growth inhibition": "6% (inactive)"},
      {"smiles": "O=S1(=O)C(C(O)(c2ccccc2)c2ccccc2)CCCN1c1ccccc1", "note": "(stereo unspecified)", "growth inhibition": "-2% (inactive)"},
      {"smiles": "CCCCCCCCCCCCNCC(=O)O", "growth inhibition": "3% (inactive)"},
      {"smiles": "CC(C)=CCc1c2c(c(O)c3c(=O)c(-c4ccc(O)cc4O)coc13)C=CC(C)(C)O2", "growth inhibition": "7% (inactive)"},
      {"smiles": "O=C(CCC(O)(c1ccccc1)c1ccccc1)c1ccccc1", "growth inhibition": "-3% (inactive)"},
      {"smiles": "CS(=O)(=O)OCCN(CCOS(C)(=O)=O)c1ccc(C=Nc2ccc(-c3csc(-c4ccc(Br)cc4)n3)cc2)cc1", "growth inhibition": "60% (inactive)"},
      {"smiles": "O=P(O)(CN1CCN(CP(=O)(O)c2ccccc2)CCN(CP(=O)(O)c2ccccc2)CC1)c1ccccc1", "growth inhibition": "22% (inactive)"},
      {"smiles": "CC(C)c1ccc2c(c1)CCC1C(C)(CN)CCCC21C", "note": "(stereo unspecified)", "growth inhibition": "32% (inactive)"},
      {"smiles": "Cc1ccc(S(=O)(=O)NNc2nc(N3CCOCC3)nc(N3CCOCC3)n2)cc1", "growth inhibition": "0% (inactive)"},
      {"smiles": "O=C1OC(CC(=O)c2ccc(Cl)cc2Cl)C(Cl)=C1Cl", "note": "(stereo unspecified)", "growth inhibition": "-1% (inactive)"},
      {"smiles": "CCOC(=O)c1ccc(-n2c(C)nc3ccc(Br)cc3c2=O)cc1", "growth inhibition": "-2% (inactive)"},
      {"smiles": "CCN(CC)CCOc1ccc(C=C2c3ccccc3-c3ccccc32)cc1", "growth inhibition": "98% (active)"},
      {"smiles": "Cc1nn(C(=O)c2ccccc2O)c2c1C(c1ccc(O)cc1O)SC(N)=N2", "note": "(stereo unspecified)", "growth inhibition": "-4% (inactive)"},
      {"smiles": "CN(NC(=O)/C(=C/c1cc(Cl)cc(Cl)c1O)NC(=O)c1ccccc1)c1cnn(-c2ccccc2)c(=O)c1Cl", "growth inhibition": "-7% (inactive)"},
      {"smiles": "Cn1c(=S)c2[nH]c(SCc3ccncc3)nc2n(C)c1=O", "growth inhibition": "-19% (inactive)"},
      {"smiles": "O=C1N=c2ccc(Br)cc2=C1c1sc(=O)n(Cc2nc3ccccc3[nH]2)c1O", "growth inhibition": "0% (inactive)"},
      {"smiles": "N#C/C(=C\\c1cccnc1)c1csc2ccccc12", "growth inhibition": "-5% (inactive)"},
      {"smiles": "Cc1nn(CCO)c(=O)c(C#N)c1C", "growth inhibition": "5% (inactive)"},
      {"smiles": "CN(/N=C/c1ccc(C(=O)O)cc1)C1=NCCCCN1", "growth inhibition": "1% (inactive)"},
      {"smiles": "C=CCCCN1C(=O)C2C3c4ccccc4C(C=O)(c4ccccc43)C2C1=O", "note": "(stereo unspecified)", "growth inhibition": "27% (inactive)"},
      {"smiles": "CC(Cc1ccccc1)N1C(=O)C=CC1=O", "note": "(stereo unspecified)", "growth inhibition": "47% (inactive)"},
      {"smiles": "O=C(Nc1c(Cl)cc([N+](=O)[O-])cc1Cl)/C(=N\\Nc1cccc(Cl)c1)c1c(O)c2ccccc2oc1=O", "growth inhibition": "26% (inactive)"},
      {"smiles": "C/C(=N/O)c1ccc2c(c1)C(=NO)c1cc(/C(C)=N/O)ccc1-2", "growth inhibition": "1% (inactive)"},
      {"smiles": "CCCCCCCCCCCC(=O)NC(CCC(=O)O)C(=O)O", "note": "(stereo unspecified)", "growth inhibition": "-18% (inactive)"},
      {"smiles": "O=C1c2ccccc2C(=O)c2c1cccc2[N+](=O)[O-]", "growth inhibition": "85% (active)"},
      {"smiles": "C/C=C\\C=N\\NC(N)=S", "growth inhibition": "2% (inactive)"},
      {"smiles": "Oc1c(Cl)cc(C(c2cc(Cl)c(O)c(Cl)c2)C(c2cc(Cl)c(O)c(Cl)c2)c2cc(Cl)c(O)c(Cl)c2)cc1Cl", "growth inhibition": "99% (active)"},
      {"smiles": "S=C1NC2=C(CSC/C2=C\\c2ccccc2)C(c2ccccc2)N1", "note": "(stereo unspecified)", "growth inhibition": "35% (inactive)"},
      {"smiles": "O=[N+]([O-])c1cccc2nc3ccccc3c(NCCNCCO)c12", "growth inhibition": "89% (active)"},
      {"smiles": "COC12C=CC(CC1)c1c2c(O)c2ccncc2c1O", "note": "(stereo unspecified)", "growth inhibition": "-3% (inactive)"}
    ]}
  ]
}
